Results taken from PubChem BioAssay (NCI).
This is part of a sample that, as a whole, favours compounds with a hit. Of some 79,000 tested, about 15% had one in any assay. The source made the active and inactive calls. Cut-off read from the data, not from the text of the source: active = growth inhibition above about 70%; inactive = the rest.

Key:
[1] = NCI Yeast Anticancer Drug Screen. Data for the rad50 strain (AID 155);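 note: 0% = growth of vehicle-only cultures of the same strain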; conditions: S. cerevisiae rad50 strain growth inhibition; at 50.0 µM; stronger effect = higher value
Method in brief: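 Inhibition values express reduced yeast growth in compound-treated cultures relative to vehicle-treated controls.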

[2] = NCI Yeast Anticancer Drug Screen. Data for the mec2-1 strain (AID 157); conditions: S. cerevisiae mec2-1 strain, at 50.0 µM, stronger effect = higher value
Method in brief: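 Each compound was tested on mec2-1 yeast, a strain altered in DNA damage repair or cell cycle control. Growth inhibition is reported relative to vehicle.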

[3] = NCI Yeast Anticancer Drug Screen. Data for the sgs1 mgt1 strain (AID 161);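 note: 0% = growth of cultures given vehicle only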; conditions: S. cerevisiae sgs1 mgt1 strain, at 50.0 µM, stronger effect = higher value
Method in brief: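 Genetically altered yeast, compound exposure, growth inhibition relative to vehicle.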

[4] = NCI Yeast Anticancer Drug Screen. Data for the cln2 rad14 strain (AID 165);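 note: 0% = growth equal to vehicle treated cultures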; conditions: S. cerevisiae cln2 rad14 strain, at 50.0 µM, stronger effect = higher value
Method in brief: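 Test compounds were added to cln2 rad14 yeast cultures; inhibition of growth was then determined by comparison with vehicle treatment.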

[5] = NCI Yeast Anticancer Drug Screen. Data for the bub3 strain (AID 167); conditions: S. cerevisiae bub3 mutant strain, at 50.0 µM, stronger effect = higher value
Method in brief: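 Steps: expose the mutant yeast strain to compound; grow alongside vehicle-treated cultures; measure growth; express inhibition against the vehicle cultures.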

[6] = NCI Yeast Anticancer Drug Screen. Data for the mlh1 rad18 strain (AID 175); conditions: S. cerevisiae mlh1 rad18 strain growth inhibition; at 50.0 µM; stronger effect = higher value
Method in brief: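 Inhibition values reflect reduced growth of mutant yeast versus vehicle-treated controls following compound exposure; the mutations affect DNA damage repair.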

Measured: growth inhibition

CC1(OC(=O)Nc2ccccc2)CCCCC1
inactive: [1] 5.75% | [2] -0.8% | [3] 0.9% | [4] 3.55% | [5] 3.55% | [6] -9.95%

O=C(NCCCCCCNC(=O)c1ccccn1)c1ccccn1
inactive: [1] 0.25% | [2] -9.9% | [3] 9.05% | [4] -7.15% | [5] -14.8% | [6] -0.8%

COc1ccc2c(c1)CC[C@@H]1[C@@H]2CC[C@]2(C)C(=O)/C(=N/O)C[C@@H]12
inactive: [1] -15% | [2] 4.85% | [3] 1.85% | [4] -34% | [5] 31.5% | [6] -14.2%

S=c1cn[nH]c2ccccc12
inactive: [1] 16% | [2] 40.1% | [3] 16.9% | [4] 7.85% | [5] 49.6% | [6] 37.6%

CCOC(=O)C1(Cc2ccc3c(c2)CCC3)Cc2cc3c(cc2C1=O)CCC3 (stereo not drawn)
inactive: [1] -11.1% | [2] -28.1% | [3] -17.9% | [4] 19.1% | [5] 14.2% | [6] -2.55%

OC1CCCCCCCCCCC1C(O)(C(F)(F)F)C(F)(F)F (stereo not drawn)
active: [1] 99.3% | [2] 99.5% | [3] 99.8% | [4] 99% | [5] 99.6% | [6] 98.8%

CCc1cc2c(c3c1CCC3=O)CC1(Cc3ccc(C)cc3C1)C2 (stereo not drawn)
inactive: [1] -47.1% | [2] -54.5% | [3] -32.5% | [4] -21.6% | [5] -22.1% | [6] -44.7%

C[n+]1ccn(S(=O)(=O)[O-])c1
inactive: [1] 1.9% | [2] 4.2% | [3] -4.35% | [4] 0.55% | [5] -19.6% | [6] -8.05%

CCCCNC(=O)OCCN(C)CCOC(=O)NCCCC
inactive: [1] -15.7% | [2] -21.9% | [3] -17.2% | [4] 3.05% | [5] 6.2% | [6] 3.55%

Cc1cccc(C(=O)NCC(=O)O)c1
inactive: [1] -13.8% | [2] -3.7% | [3] -9.9% | [4] -85.5% | [5] 4.5% | [6] -9.7%

CC(=O)C1C(=O)C(=O)N(c2ccc([N+](=O)[O-])cc2)C1=O (stereo not drawn)
inactive: [1] -26.9% | [2] -37.4% | [3] -10.7% | [4] 20.9% | [5] -1.9% | [6] -37.5%

COc1ccc(C2OC23CC(C)(C)c2ccccc2C3=O)cc1 (stereo not drawn)
inactive: [1] -3.8% | [2] 1.65% | [3] -0.05% | [4] -11% | [5] 16.3% | [6] -1.1%

CCOC(=O)c1cn(CC)c2cc3c(cc2c1=O)SCS3
inactive: [1] -37.3% | [2] -18.9% | [3] -16.6% | [4] 29.9% | [5] 19.4% | [6] 41%

CC1(C)SC2C(C(=O)O)N=C(Cc3ccccc3)N2C1C(=O)O (stereo not drawn)
inactive: [1] 3.2% | [2] -17.9% | [3] -23.4% | [4] 1.45% | [5] -34% | [6] -7.05%

COc1nc(N)c(C(=O)CCl)c(=O)n1C
inactive: [1] 3.35% | [2] -7.5% | [3] 6.5% | [4] 0.35% | [5] -20.6% | [6] 16.5%

NCC(=O)N1CCCCC1
inactive: [1] 7.05% | [2] 9.75% | [3] 4.95% | [4] -8.15% | [5] -2.1% | [6] 7.7%

NC(=O)CSc1ccccc1
inactive: [1] 8% | [2] 2.1% | [3] 9.8% | [4] 10.1% | [5] -4.5% | [6] -8.6%

O=S(=O)(O)c1cc(I)c(O)c2ncccc12
inactive: [1] 18.5% | [2] 1% | [3] -1.05% | [4] -67.8% | [5] 19.4% | [6] 45.4%

Cc1cccc(S(=O)(=O)c2ccccc2)c1
inactive: [1] 22.9% | [2] 34.1% | [3] -15.7% | [4] 13.1% | [5] 4.35% | [6] 18.6%

CCOC(=O)/C(=C\c1ccc[nH]1)C(=O)c1ccccc1
inactive: [1] 48% | [2] -5.9% | [3] 5% | [4] 27.6% | [5] 20.1% | [6] 9.05%

COC(=O)C1=NC(=S)N=C(C(=O)OC)C1(C)C(=O)c1ccccc1
inactive: [1] 4.3% | [2] -6.95% | [3] -12.4% | [4] 0.8% | [5] 3.75% | [6] 18.4%

CCCCCC(=O)C#Cc1ccccc1
inactive: [1] 24.1% | [2] 11.1% | [3] 11.7% | [4] -7.25% | [5] -4.9% | [6] 20.4%

COc1ccc(N(C)CN(C)c2nc(N(C)C)nc(N(C)C)n2)cc1
inactive: [1] -67.8% | [2] -30.8% | [3] -43% | [4] -45.4% | [5] -60.8% | [6] -62.9%

CCc1ccccc1NC(=S)NC1CCCCC1
inactive: [1] -2.7% | [2] -8.85% | [3] 0.05% | [4] -18.5% | [5] 32.2% | [6] -5.6%

COC(=O)c1cc(Cl)ccc1Br
inactive: [1] 17.4% | [2] 14.1% | [3] -0.05% | [4] 14.8% | [5] -3.85% | [6] 43%

CC(C)C(O)(C(=O)O)C(C)C
inactive: [1] 11.1% | [2] -11% | [3] -4.1% | [4] -4.3% | [5] -17.9% | [6] -1.15%

CN(C(=O)CCCO)c1cc([N+](=O)[O-])ccc1OCc1ccccc1
inactive: [1] 7.6% | [2] 2.8% | [3] -1.2% | [4] -0.8% | [5] 0.7% | [6] -0.75%

CC/C(=N/NS(=O)(=O)c1ccc(C)cc1)c1ccc(O)cc1
inactive: [1] 22.7% | [2] 18.1% | [3] 7.9% | [4] 36.8% | [5] 25.5% | [6] 46.6%

c1ccc(CSC2(SCc3ccccc3)CCCC2)cc1
inactive: [1] -7.3% | [2] -19.3% | [3] -22.6% | [4] 11.8% | [5] -1.1% | [6] -4.45%

O=C(O)C1C=CCN1 (stereo not drawn)
inactive: [1] 0.8% | [2] 1.2% | [3] 0.15% | [4] -6.55% | [5] -18.6% | [6] -3.5%

COc1ccc(OC)c2cc3c(cc12)C(=O)C(C)=C(C)C3=O
inactive: [1] 6.15% | [2] -2.55% | [3] 10.8% | [4] -30% | [5] -1.3% | [6] 7.7%

Cc1nc2ccccc2n1C(=O)c1c(F)c(F)c(F)c(F)c1F
inactive: [1] -35.9% | [2] -17.6% | [3] -28.6% | [4] -18.7% | [5] -9.8% | [6] -18.9%

O=S(=O)(NCCBr)c1ccccc1
inactive: [1] -1.5% | [2] 2.45% | [3] -8.9% | [4] 11.6% | [5] -2% | [6] 2.05%

CC1(C#N)CC/C(=C\c2ccc3c(c2)OCO3)C(=O)C1 (stereo not drawn)
inactive: [1] 0.3% | [2] 16.9% | [3] 4.75% | [4] -1.1% | [5] -6.7% | [6] -4.6%

O=C(c1ccc(Cl)cc1)c1cccc(Cl)c1
inactive: [1] -6.35% | [2] -16.1% | [3] -3.7% | [4] -1.5% | [5] -10% | [6] 6.3%

Cc1cccc(NCc2ccccc2)c1
inactive: [1] 32.5% | [2] 5.95% | [3] 19.4% | [4] -22.1% | [5] 29.6% | [6] 24.9%

CCc1ccc2c(c1)/C(=N\NC(N)=O)CCC2
inactive: [1] -11.2% | [2] 13.5% | [3] -12.8% | [4] -7.6% | [5] 9.8% | [6] -9.5%

CNCc1cccs1
inactive: [1] -26.8% | [2] -9.7% | [3] -27.8% | [4] -40.3% | [5] -17.6% | [6] -10.4%

CCN(CC)CCCNc1ccnc2c(N)cccc12
inactive: [1] 3.1% | [2] 1.4% | [3] 5.65% | [4] 9.75% | [5] 5.45% | [6] 6.75%

O=C1c2ccccc2C(=O)N1CC1(C(=O)O)NCCS1(=O)=O (stereo not drawn)
inactive: [1] 3.3% | [2] -7.5% | [3] -22.3% | [4] 26.8% | [5] -48.9% | [6] 10.1%

CCS(=O)O
inactive: [1] -21.2% | [2] 15.9% | [3] 1.3% | [4] -4.25% | [5] -6.8% | [6] -8.9%

CCCCCCCCCCOC1C(C(C)OCCCN(C)C)OC2OC3(CCCCC3)OC21 (stereo not drawn)
active: [1] 91.8% | [2] 93.3% | [6] 86.2%
inactive: [3] 40.7% | [4] 16.1% | [5] -31.6%

NNc1ncnc2ccc(Cl)cc12
inactive: [1] 1.05% | [2] -9.15% | [3] 11.4% | [4] 1.05% | [5] 5.8% | [6] 6.5%
